From PubChem BioAssay
BAZ2B block: qHTS Assay for Inhibitors of BAZ2B. AID 504333, 2011. Bromodomain adjacent to zinc finger domain protein 2B (Homo sapiens), Q9UIF8. AlphaScreen BAZ2B-H3K14Ac peptide displacement. Potency, µM (highest dose often 114 µM), without a hit: at the highest dose activity change, negative = inhibition, actives largely listed as inhibitors. 360,000 compounds, 4.4% hits; further: on the % scale 0 is the no-effect control and ±100 the full control effect; nearly all actives have a fitted effect of over 60% in size
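Protein-peptide AlphaScreen: BAZ2B 50 nM, b-H3K14Ac 50 nM, 1x PBS pH 7.4 + 0.01% Tween-20. Preincubation 30 min RT; cpd 30 min RT (top 110 uM); beads 20 min RT, light-protected.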
JMJD2A Tudor inh: qHTS Assay for Inhibitors of JMJD2A-Tudor Domain; Lysine-specific demethylase 4A (Homo sapiens), O75164; AID 504339, 2011; AlphaScreen JMJD2A-Tudor / H3K4me3 peptide binding; Potency, µM (titrated, usually from 114 µM), without a hit: at the top dose activity change, negative = inhibition, usual class: inhibitors; 390,000 compounds, 4.4% hits; further: on the % scale 0 is the no-effect control and ±100 the full control effect; nearly all actives have a fitted effect of over 50% in size
HP1b chromo inh: HTS for Inhibitors of HP1-beta Chromodomain Interactions with Methylated Histone Tails; Chromobox protein homolog 1 (Homo sapiens), P83916; AlphaScreen HP1-beta / biotin-H3K9me3 peptide binding; Potency, µM (highest dose often 114 µM), for the others: top-dose activity change, negative = inhibition, actives largely listed as inhibitors; 390,000 compounds, 0.56% hits; further: nearly all actives have a fitted effect of over 70% in size
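AlphaScreen: HP1-beta (50 nM) preformed 30 min with biotin-H3(1-18)K9me3 peptide (50 nM) in PBS pH 7.4, 0.01% Tween-20. Compound added for 30 min at RT, then streptavidin donor/nickel chelate acceptor beads (10 ug/mL) for 30 min.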
GLS inhibitor: qHTS for Inhibitors of Glutaminase (GLS); Glutaminase kidney isoform, mitochondrial (Homo sapiens), O94925; GLS enzymatic activity, qHTS titration; Potency, µM (doses to about 45.5 µM), inactives show at the top dose activity change, negative = inhibition, actives largely listed as inhibitors; 410,000 compounds, 0.21% hits; further: on the % scale 0 is the no-effect control and ±100 the full control effect
Target sequence (O94925 whole entry, looked up, canonical isoform): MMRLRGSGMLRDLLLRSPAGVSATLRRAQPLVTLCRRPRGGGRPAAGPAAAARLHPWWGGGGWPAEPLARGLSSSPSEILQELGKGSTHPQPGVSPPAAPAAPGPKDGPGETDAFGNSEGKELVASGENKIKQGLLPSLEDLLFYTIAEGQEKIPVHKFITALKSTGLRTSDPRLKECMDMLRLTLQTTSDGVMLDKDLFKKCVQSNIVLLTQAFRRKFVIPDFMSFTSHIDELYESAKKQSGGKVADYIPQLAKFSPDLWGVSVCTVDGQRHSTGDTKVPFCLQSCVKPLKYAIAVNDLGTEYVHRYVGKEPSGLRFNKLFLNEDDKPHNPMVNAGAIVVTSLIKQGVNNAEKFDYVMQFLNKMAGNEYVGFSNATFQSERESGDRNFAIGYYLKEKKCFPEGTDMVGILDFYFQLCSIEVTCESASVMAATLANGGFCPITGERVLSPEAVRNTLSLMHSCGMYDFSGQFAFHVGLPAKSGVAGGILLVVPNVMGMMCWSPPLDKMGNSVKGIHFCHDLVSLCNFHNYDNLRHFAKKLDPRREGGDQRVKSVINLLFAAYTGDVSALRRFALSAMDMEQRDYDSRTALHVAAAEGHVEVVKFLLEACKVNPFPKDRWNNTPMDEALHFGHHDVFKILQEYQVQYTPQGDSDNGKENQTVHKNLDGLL
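Glutamate formation by hKGA was monitored fluorometrically using coupled glutamate oxidase, HRP and Amplex Red. Substrate was added as 1 mM L-glutamine solution; incubation was 30 min at RT after an initial read.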
G9a inh: qHTS Assay for Inhibitors of Histone Lysine Methyltransferase G9a. Histone-lysine N-methyltransferase EHMT2 (Homo sapiens), Q96KQ7. G9a H3K9 monomethylation, AlphaScreen, 2 h. Potency, µM (doses to about 102 µM), for the others: at the top dose activity, negative = inhibition, hits mostly inhibitors. 350,000 compounds, 8.8% hits. AID 504332, 2011; further: on the % scale 0 is the no-effect control and ±100 the full control effect; nearly all actives have a fitted effect of over 75% in size
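Compounds were preincubated with 20 nM G9a for 15 min, after which biotinylated H3K9 peptide (500 nM) and SAM (20 uM) started a 2 h room-temperature reaction. Monomethylated product was quantified by antibody-based AlphaScreen chemiluminescence.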
The depositor's hits bear a star; ? = inconclusive; . = no result given; ! = not confirmed by another sample; [ ] = another dose, or the depositor's remark. An excerpt weighted towards active compounds, which were near 10% of everything screened. The call rests on the fitted dose curve; in most records, active means well fitted curve in the direction sought with a large enough effect; inconclusive means small, poorly fitted or top-dose-only effect, or another doubt; inactive means no such curve, though single readings can be large; an effect the other way counts as inactive or inconclusive. Potency means the concentration at half of the fitted maximal effect.

SMILES	BAZ2B block	JMJD2A Tudor inh	HP1b chromo inh	GLS inhibitor	G9a inh
C/C(=N/Nc1ccnc2cc(Cl)ccc12)c1ccc(O)cc1	44.7µM*	?	-12.8%	18.0%	22.5%[2.33 µM]
COc1ccc(NC(=O)Cn2cnc3c(nc4n3CCCCC4)c2=O)c(OC)c1	0.9%	-15.5%	4.4%	-0.3%	-30.9%[59 µM]
Cc1ccc(C(=O)NC(=S)/C=C2\N(C)c3ccccc3C2(C)C)cc1	12.6µM*	22.4µM*	12.6µM*	13.5%	14.1µM*
Cc1ccc2c(c1)C(=O)C(=O)N2CCCOc1ccccc1C	-17.4%	39.8µM*	?	3.3%	-37.8%
COC(=O)CSc1nnc(NC(=O)C2CC(=O)N(c3ccc(F)cc3)C2)s1 (stereo not given)	1.4%	-28.5%	19.7%	0.3%	39.8µM*
O=c1c2ccccc2[nH]c(=S)n1CCCN1CCN(c2ccccc2F)CC1	-30.5%	-17.4%	21.7%	4.3%	2.3%
CC(C)CC(=O)n1sc(NC(=O)c2ccccc2)nc1=O	6.4%	-4.3%	40.4%	2.3%	1.3%[2.33 µM]
O=S1(=O)c2ccccc2N(Cc2ccccc2F)c2ccccc21	-7.8%	-15.7%	10.0%	-0.1%	17.6%[59 µM]
COc1ccc(NC2=CC(=O)CC(c3ccc(C)cc3)C2)c(OC)c1 (stereo not given)	.	79.4µM*	-15.9%	33.9%	.
C1CCc2c(nnc3c2-c2nonc2CC3)C1	6.1%	-2.8%	23.1%	-2.2%	31.6µM*
COCCNc1ncnc2ccc(-c3ccccc3C)cc12	.	.	.	.	6.3%[0.501 µM]
CNC(C)C#Cc1ccc2sc3cccc(OC)c3c(=O)c2c1 (stereo not given)	-6.7%	-22.3%	26.6%	0.0%	70.8µM*
O=C1CC(c2ccccc2)c2cc(O)ccc2O1 (stereo not given)	2.3%	?	-14.0%	-2.6%	3.55µM*
COc1ccc(Cl)cc1Cn1c(C)c(C(=O)NCc2cccc([N+](=O)[O-])c2)sc1=O	.	.	.	0.8%	.
O=C(CN1CCN(S(=O)(=O)N2CCOCC2)CC1)Nc1ccc(Cl)c(Cl)c1	2.5%	-3.5%	25.7%	2.6%	?
CC(=O)N(C[C@@H](C)C(=O)O)c1c(I)cc(I)c(N)c1I	.	.	.	-4.0%[20 µM]	22.9%[21.5 µM]
Cn1c(=O)oc2cc(S(=O)(=O)N3CCCC(C(=O)N4CC=C(c5ccccc5)CC4)C3)ccc21 (stereo not given)	6.2%	.	.	.	50.1µM*
C[C@H]1CC[C@H]2C(=O)N3[C@H](c4ccccc4Br)[C@@H](C)CC[C@H]3C(=O)N2[C@@H]1c1ccccc1Br	-38.4%	.	.	.	50.1µM*
Cc1ccc2cc3c(N)c(C(=O)N4CCOCC4)sc3nc2c1	2.2%	-21.4%	41.0%	-7.8%	28.2µM*
Cc1ccc(N=Nc2ccc(O)c3ncccc23)cc1	?	?	?	6.8%	?
O=S(=O)(c1ccc(Br)cc1Cl)N1CCN(CCO)CC1	.	-9.1%	33.8%	-2.1%	?
O=C(NC(=S)NNC(=O)c1ccc(Cl)cc1Cl)c1cccnc1	5.0%	44.7µM*	-13.3%	19.2%	2.24µM*
Cn1cnnc1SCC(=O)c1ccc(OC(F)F)cc1	1.0%	31.6µM*	16.8%	14.8%	?
CC[C@H](C)[C@@H]1NC(=O)c2cc([N+](=O)[O-])cc(F)c2OCC[C@@H](C(N)=O)NC(=O)[C@H](CCCCN)NC1=O	-11.3%	-24.3%	7.0%	2.4%	?
O=C(NC(=S)Nc1ccccc1N1CCCCC1)c1ccccc1	?	?	-24.1%	10.5%	31.6µM*
SMILES	BAZ2B block	JMJD2A Tudor inh	HP1b chromo inh	GLS inhibitor	G9a inh
O=C(Cn1cnc2cc([N+](=O)[O-])ccc2c1=O)NC1CCS(=O)(=O)C1 (stereo not given)	?	-17.5%	27.3%	3.8%	50.1µM*
COc1ccccc1OCC(=O)N(Cc1ccco1)Cc1ccccc1F	-30.1%	?	-8.3%	-10.6%	-6.6%[59 µM]
CS(=O)(=O)c1ncc(Cl)c(C(=O)Nc2ccc(OC(F)F)cc2)n1	5.3%	-9.6%	34.7%	17.7%	28.2µM*
O=C(Nc1ccc(F)c(Cl)c1)N1CCC(CN2CCc3ccccc3C2)CC1	-7.5%	-19.8%	2.8%	0.7%	-39.8%[59 µM]
COC(=O)Cn1cc(C(=O)C2CC2)c2ccccc21	1.0%	5.3%	16.4%	10.9%	11.3%[12.7 µM]
O=C(NCc1ccc(F)cc1)c1cc(C2CCCCN2S(=O)(=O)c2ccc(F)cc2F)on1 (stereo not given)	.	.	.	-2.1%	.
COc1ccc(C2=NN(C(=O)c3ccco3)C(c3ccco3)C2)cc1OC (stereo not given)	-34.9%	-22.9%	16.0%	0.0%	?
Cc1ccc(-c2cc(C(=O)O)c3cc(Br)ccc3n2)o1	56.2µM*	25.1µM*	-24.8%	-13.1%	1.26µM*
Cn1cccc1/C=N/NC(=O)c1cccs1	-34.5%	-8.9%	14.7%	20.2%	16.2%
C/C(=N\NC(=S)Nc1cc(S(=O)(=O)N2CCOCC2)ccc1Cl)c1ccc(N2CCOCC2)cc1	-21.3%	-28.4%	-2.4%	3.4%	31.6µM*
CCC12CN3CC(C)(CN(C1)C3c1ccccc1C)C2=O (stereo not given)	2.2%	-11.0%	13.8%	-1.8%	-3.2%[59 µM]
COc1ccc(NC(=O)c2c(NCc3ccc(OC)c(OC)c3OC)sc3c2CCC3)c(OC)c1	-30.1%	?	-14.6%	-3.4%	12.6µM*
CCOC(=O)c1[nH]c(C)c(/C(O)=C2\C(=O)C(=O)N(CCCN3CCOCC3)C2c2cccnc2)c1C (stereo not given)	-7.6%	-14.6%	35.2%	0.1%	22.4µM*
O=C(O)Cc1csc(Nc2cccc(Cl)c2)n1	-36.6%	-24.3%	15.5%	-1.7%	-14.4%[59 µM]
COC(=O)C1CCN(C(=O)COC(=O)c2ccc(OC)c(S(=O)(=O)N3CCCc4ccccc43)c2)CC1	4.8%	-18.1%	12.7%	2.1%	79.4µM*
CN1CCC(N(C)CC(=O)Nc2ccccc2N2CCOCC2)CC1	56.2µM*	8.91µM*	?	-2.8%	?
COc1cc(OC)c2cc(C(=O)N[C@@H](Cc3ccccc3)C(=O)O)n(C)c2c1	2.3%	-6.1%	49.8%	19.1%	13.3%
NC(=S)NN=C(c1ccccc1)c1ccccc1	-32.0%	?	-1.1%	13.7%	39.8µM*
COCCCNC(=S)NNC(=O)c1ccccn1	3.55µM*	20µM*	20.9%	-22.2%	20.1%
Cc1c(NC(=S)/C=C2\N(C)c3ccccc3C2(C)C)c(=O)n(-c2ccccc2)n1C	?	-25.9%	?	29.0%	31.6µM*
Cc1cc(C)n(CCC(=O)N2CCCC(N3CCN(c4cccc(Cl)c4)CC3)C2)n1 (stereo not given)	-13.7%	-13.1%	2.2%	8.4%	90.8%
O=C(CSc1nnc(-c2ccc(Cl)cc2Cl)n1C1CCCCC1)N1CCCC1	5.6%	-19.0%	20.9%	5.9%	15.3%[12.7 µM]
Cc1occc1-c1nnc(SCC(=O)NCC2CCCO2)n1C (stereo not given)	-3.2%	56.2µM*	-5.6%	12.6%	-10.2%[59 µM]
C=CCCC(=O)N1C[C@H]2CON(C)[C@H]2C[C@H]1c1ccc(Br)cc1	.	.	.	0.7%	.
